Assay results reported in PubChem BioAssay (Tox21).
Values joined by “and” are separate entries in the source; they are usually repeats but may differ in a detail not shown here. Identical values can stand only once. Results filed as inconclusive are left out. Entries that show only a call come without a potency. The source holds several records for some structures; these can differ, active in one and inactive in another. Active and inactive are the calls of the source. Unless noted, calls come from the whole dose curve; as a rule, active = well fitted curve in the direction sought with a large enough effect in the repeat runs; inconclusive = weak or mixed curves; inactive = no such curve, though single readings can be large; an effect the other way counts as inactive or inconclusive.

What was measured:
[1] = qHTS RealTime-Glo MT Cell Viability Assay in HEK293 cells - 0 hour (AID 1224880); note: nearly all actives have a fitted effect of over 45% in size; note: potency is the fitted concentration of half-maximal effect
In short: (§1)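 Luminescence readout at each listed time point; HEK293, 600 cells/well, RealTime-Glo MT reagent added with cells; compounds pinned (23 nL in DMSO) after 5 h at 37 C; continuous culture at 37 C.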

[2] = A CellTox Green Cytotoxicity Assay to monitor cytotoxicity in HEK293 cells - 32 hour (AID 1224881); note: nearly all actives have a fitted effect of over 40% in size; note: potency is the fitted concentration of half-maximal effect
In short: (§2)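 Read-out: fluorescence of a cell-impermeant cyanine dye staining DNA of dead cells, proportional to cytotoxicity. HEK293, 600 cells/well with reagent, compound (23 nL DMSO) added after 5 h; reads at 0, 8, 16, 24, 32, 40 h.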

[3] = A CellTox Green Cytotoxicity Assay to monitor cytotoxicity in HepG2 cells - 0 hour (AID 1224882); note: nearly all actives have a fitted effect of over 35% in size
In short: (§3)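 HepG2, 600 cells/well premixed w/ CellTox Green; 5 h settle, 37 C/5% CO2; pintool cpd add (DMSO); 37 C, 40 h; fluorescence read at 0, 8, 16, 24, 32, 40 h.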

[4] = A CellTox Green Cytotoxicity Assay to monitor cytotoxicity in HepG2 cells - 32 hour (AID 1224883); note: nearly all actives have a fitted effect of over 50% in size; note: potency is the fitted concentration of half-maximal effect
In short: as §3

[5] = A CellTox Green Cytotoxicity Assay to monitor cytotoxicity in HEK293 cells - 8 hour (AID 1224884); note: nearly all actives have a fitted effect of over 35% in size
In short: as §2

[6] = qHTS RealTime-Glo MT Cell Viability Assay in HepG2 cells - 16 hour (AID 1224885); note: nearly all actives have a fitted effect of over 50% in size
In short: (§4)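 HepG2 suspension premixed with RealTime-Glo reagents is plated at 600 cells per well and left 5 h at 37 C/5% CO2. Compounds in DMSO then go in, and bioluminescence reflecting viable cell number is recorded over 40 h.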

[7] = qHTS RealTime-Glo MT Cell Viability Assay in HEK293 cells - 24 hour (AID 1224886); note: nearly all actives have a fitted effect of over 50% in size; note: potency is the fitted concentration of half-maximal effect
In short: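 Reads taken at 0, 8, 16, 24, 32 and 40 h from the same wells. HEK293 cells (600/well) carried RealTime-Glo reagents from seeding, with compound added after a 5 h settle at 37 C.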

[8] = qHTS RealTime-Glo MT Cell Viability Assay in HEK293 cells - 8 hour (AID 1224887); note: nearly all actives have a fitted effect of over 50% in size; note: potency is the fitted concentration of half-maximal effect
In short: as §1

[9] = A CellTox Green Cytotoxicity Assay to monitor cytotoxicity in HEK293 cells - 16 hour (AID 1224888); note: nearly all actives have a fitted effect of over 35% in size
In short: as §2

[10] = qHTS RealTime-Glo MT Cell Viability Assay in HepG2 cells - 0 hour (AID 1224889); note: nearly all actives have a fitted effect of over 50% in size; note: potency is the fitted concentration of half-maximal effect
In short: as §4

[11] = A CellTox Green Cytotoxicity Assay to monitor cytotoxicity in HepG2 cells - 8 hour (AID 1224890); note: nearly all actives have a fitted effect of over 45% in size
In short: as §3

[12] = qHTS assay to identify small molecule antagonists of the estrogen receptor alpha (ER-alpha) signaling pathway using the BG1 cell line in the presence of 0.1 nM 17-beta-estradiol - cell viability counter screen (AID 1259241); note: nearly all actives have a fitted effect of over 40% in size; note: potency is the fitted concentration of half-maximal effect
In short: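 Measures cytotoxicity alongside the ER-alpha antagonist readout: VM7Luc4E2 cells, charcoal-stripped serum, 0.1 nM 17beta-estradiol final, 22 hr compound incubation at 37C, CellTiter-Fluor fluorescence.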

[13] = qHTS assay to identify small molecule antagonists of the androgen receptor (AR) signaling pathway using the MDA cell line in the presence of 0.5 nM R1881 - cell viability counter screen (AID 1259242); note: nearly all actives have a fitted effect of over 45% in size; note: potency is the fitted concentration of half-maximal effect
In short: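 Live-cell protease fluorescence, CellTiter-Fluor, 30 min at 37C. Cells: MDA-kb2, 3,000/well, preincubated 5 hr. Compounds plus 0.5 nM R1881 final, 16 hr, 37C, 0% CO2.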

[14] = qHTS assay to identify small molecule HDAC inhibitors - cell viability counter screen (AID 1259365)
In short: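 Following a 2hr exposure of overnight-plated wild-type HCT-116 cells to DMSO-delivered compounds, CellTiter-Glo was added and luminescence recorded after 30min at room temperature.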

[15] = qHTS assay to identify small molecule agonists of the sonic hedgehog signaling (Shh) pathway - cell viability counter screen (AID 1259366); note: nearly all actives have a fitted effect of over 50% in size; note: potency is the fitted concentration of half-maximal effect
In short: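 After a 4hr attachment at 37C, NIH/3T3 cells bearing an integrated Gli1-driven luciferase reporter were dosed with compounds. Treatment lasted 24hr, with the final hour including CellTiter-Fluor for a fluorescence viability measurement.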

[16] = qHTS assay to identify small molecule antagonists of the sonic hedgehog signaling (Shh) pathway - cell viability counter screen (AID 1259367); note: nearly all actives have a fitted effect of over 55% in size; note: potency is the fitted concentration of half-maximal effect
In short: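 Fluorescence read-out (CellTiter-Fluor, 1 hr at 37C) taken after 23 hr compound treatment of 3T3 Gli1-Luc cells stimulated with conditioned medium. Cells were seeded at 2,000 per well and pre-incubated 4 hr.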

[17] = qHTS assay to identify small molecule agonists of the sonic hedgehog signaling (Shh) pathway (AID 1259368; calls by dose curve;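 note: NIH/3T3-derived 3T3Gli1-Luc cells carrying a stable Gli1-driven firefly luciferase reporter; series mostly up to about 92 µM; nearly all actives have a fitted effect of over 15% in size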)
In short: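 Read-out: firefly luciferase luminescence from a Gli1 response element reporter stably integrated in NIH/3T3-derived 3T3Gli1-Luc cells, measured 30 min at room temperature after reagent addition. Compound exposure lasted 24 hr at 37 C, 5% CO2.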

[18] = qHTS assay to identify small molecule HDAC inhibitors (AID 1259364);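 note: wild-type HCT-116 cells with endogenous class I/II HDAC activity; top concentration of the series differs between compounds; nearly all actives have a fitted effect of over 45% in size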
In short: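 HCT-116 (wild type), 1,500 cells/well, overnight; compound 2 hr 37C 5% CO2; HDAC-Glo I/II reagent 30 min RT; luminescence readout.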

[19] = target: Estrogen receptor (Homo sapiens) (UniProt P03372); test: qHTS assay to identify small molecule antagonists of the estrogen receptor alpha (ER-alpha) signaling pathway using the BG1 cell line in the presence of 0.1 nM 17-beta-estradiol (AID 1259244); note: nearly all actives have a fitted effect of over 50% in size
In short: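 Luminescence after ONE-Glo (30 min, room temperature) measured ERE-luciferase activity in VM7Luc4E2 cells treated 22 h with compound and 0.1 nM final 17beta-estradiol as stimulator.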

[20] = target: Androgen receptor (Homo sapiens) (UniProt P10275); test: qHTS assay to identify small molecule antagonists of the androgen receptor (AR) signaling pathway using the MDA cell line in the presence of 0.5 nM R1881 (AID 1259243)
In short: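 MDA-kb2, MMTV-luc (AR/GR elements); 3,000 cells/well; cpd + 0.5 nM R1881 final; 16 hr 37C, 0% CO2; ONE-Glo 30 min RT; luminescence.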

Sequence of Androgen receptor (Homo sapiens) (P10275 whole entry, looked up): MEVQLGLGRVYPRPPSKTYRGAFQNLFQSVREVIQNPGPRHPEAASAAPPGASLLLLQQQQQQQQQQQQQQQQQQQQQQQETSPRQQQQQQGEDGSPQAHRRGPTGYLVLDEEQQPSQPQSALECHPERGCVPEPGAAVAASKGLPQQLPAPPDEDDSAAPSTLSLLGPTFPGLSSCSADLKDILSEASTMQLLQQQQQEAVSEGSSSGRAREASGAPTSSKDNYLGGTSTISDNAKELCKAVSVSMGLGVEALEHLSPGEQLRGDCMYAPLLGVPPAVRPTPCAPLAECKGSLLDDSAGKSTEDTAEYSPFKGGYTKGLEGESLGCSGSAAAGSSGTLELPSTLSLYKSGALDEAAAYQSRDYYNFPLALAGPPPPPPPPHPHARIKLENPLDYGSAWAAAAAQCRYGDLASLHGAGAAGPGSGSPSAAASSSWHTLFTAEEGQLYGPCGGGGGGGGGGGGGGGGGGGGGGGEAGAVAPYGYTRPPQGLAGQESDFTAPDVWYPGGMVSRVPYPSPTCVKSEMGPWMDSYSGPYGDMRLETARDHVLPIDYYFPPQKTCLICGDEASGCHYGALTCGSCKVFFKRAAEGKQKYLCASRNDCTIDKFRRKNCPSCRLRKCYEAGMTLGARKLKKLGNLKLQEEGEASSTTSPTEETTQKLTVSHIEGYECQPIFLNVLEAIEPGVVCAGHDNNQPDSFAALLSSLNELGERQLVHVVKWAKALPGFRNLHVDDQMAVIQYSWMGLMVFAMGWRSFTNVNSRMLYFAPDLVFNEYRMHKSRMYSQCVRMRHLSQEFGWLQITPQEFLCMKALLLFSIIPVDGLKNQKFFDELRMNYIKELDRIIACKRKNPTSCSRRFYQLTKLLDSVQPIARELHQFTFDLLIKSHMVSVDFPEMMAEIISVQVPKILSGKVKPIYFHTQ
Sequence of Estrogen receptor (Homo sapiens) (P03372 whole entry, looked up): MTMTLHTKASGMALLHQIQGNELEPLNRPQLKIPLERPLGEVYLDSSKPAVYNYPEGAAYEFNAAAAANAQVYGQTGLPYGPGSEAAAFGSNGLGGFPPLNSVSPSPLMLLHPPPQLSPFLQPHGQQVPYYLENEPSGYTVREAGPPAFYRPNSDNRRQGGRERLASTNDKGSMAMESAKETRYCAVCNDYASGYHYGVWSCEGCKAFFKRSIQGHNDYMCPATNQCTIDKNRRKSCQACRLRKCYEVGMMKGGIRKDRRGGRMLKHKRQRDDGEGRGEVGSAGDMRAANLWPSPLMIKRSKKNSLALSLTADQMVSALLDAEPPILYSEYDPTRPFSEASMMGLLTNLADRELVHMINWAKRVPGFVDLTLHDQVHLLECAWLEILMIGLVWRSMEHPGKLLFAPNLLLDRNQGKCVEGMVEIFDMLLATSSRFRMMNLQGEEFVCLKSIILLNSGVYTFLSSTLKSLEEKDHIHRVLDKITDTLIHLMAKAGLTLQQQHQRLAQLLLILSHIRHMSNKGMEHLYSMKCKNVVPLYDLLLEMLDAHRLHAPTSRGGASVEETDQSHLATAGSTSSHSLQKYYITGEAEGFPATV

## COc1ccc(C(CN(C)C)C2(O)CCCCC2)cc1 (stereo not given)
[1]
  Potency: inactive
[2]
  Potency: inactive
[3]
  Potency: inactive
[4]
  Potency: inactive
[5]
  Potency: inactive
[6]
  Potency: inactive
[7]
  Potency: inactive
[8]
  Potency: inactive
[9]
  Potency: inactive
[10]
  Potency: inactive
[11]
  Potency: inactive
[12]
  Potency: inactive
[13]
  Potency: inactive
[14]
  outcome: inactive
[15]
  Potency: inactive
[16]
  Potency: inactive
[17]
  Potency: inactive

## CC(O)CCO (stereo not given)
[1]
  Potency: inactive
[2]
  Potency: inactive
[3]
  Potency: inactive
[4]
  Potency: inactive
[5]
  Potency: inactive
[7]
  Potency: inactive
[8]
  Potency: inactive
[9]
  Potency: inactive
[11]
  Potency: inactive
[12]
  Potency: inactive
[13]
  Potency: inactive
[18]
  Potency: inactive
[14]
  outcome: inactive
[15]
  Potency: inactive
[16]
  Potency: inactive
[17]
  Potency: inactive

## O=c1oc2ccccc2c(O)c1C(CC(O)c1ccc(-c2ccc(Br)cc2)cc1)c1ccccc1 (stereo not given)
[1]
  Potency: 18.4 µM (active) and 12 µM (active)
[2]
  Potency: inactive
[3]
  Potency: inactive
[5]
  Potency: inactive
[6]
  Potency: inactive
[7]
  Potency: inactive
[8]
  Potency: inactive
[9]
  Potency: inactive
[10]
  Potency: 20.7 µM (active) and 21.3 µM (active)
[11]
  Potency: inactive
[12]
  Potency: inactive
[13]
  Potency: inactive
[19]
  Potency: inactive
[18]
  Potency: inactive
[14]
  outcome: inactive
[15]
  Potency: inactive
[16]
  Potency: inactive
[17]
  Potency: inactive

## Oc1ccc(-c2ccccc2)cc1
[1]
  Potency: inactive
[2]
  Potency: 24.2 µM (active) and inactive
[3]
  Potency: inactive
[4]
  Potency: inactive and 49 µM (active)
[5]
  Potency: inactive
[6]
  Potency: inactive
[7]
  Potency: 21.9 µM (active)
[9]
  Potency: inactive
[10]
  Potency: inactive
[11]
  Potency: inactive
[12]
  Potency: inactive
[13]
  Potency: inactive
[19]
  Potency: inactive
[18]
  Potency: inactive
[14]
  outcome: inactive
[16]
  Potency: inactive
[17]
  Potency: inactive

## O=C(NC(=O)c1c(F)cccc1F)Nc1ccc(Cl)cc1
[1]
  Potency: inactive
[2]
  Potency: inactive
[3]
  Potency: inactive
[4]
  Potency: inactive
[5]
  Potency: inactive
[6]
  Potency: inactive
[8]
  Potency: inactive
[9]
  Potency: inactive
[10]
  Potency: inactive
[11]
  Potency: inactive
[12]
  Potency: inactive
[13]
  Potency: inactive
[19]
  Potency: inactive
[18]
  Potency: inactive
[14]
  outcome: inactive
[15]
  Potency: inactive
[16]
  Potency: inactive
[17]
  Potency: inactive

## CCCCOCCOP(=O)(OCCOCCCC)OCCOCCCC
[1]
  Potency: inactive
[2]
  Potency: inactive
[3]
  Potency: inactive
[4]
  Potency: inactive
[5]
  Potency: inactive
[7]
  Potency: inactive
[8]
  Potency: inactive
[9]
  Potency: inactive
[10]
  Potency: inactive
[11]
  Potency: inactive
[12]
  Potency: inactive
[13]
  Potency: inactive
[19]
  Potency: inactive
[14]
  outcome: inactive
[15]
  Potency: inactive
[16]
  Potency: inactive
[17]
  Potency: inactive

## C=C(C)[C@H]1Cc2c(ccc3c2O[C@@H]2COc4cc(OC)c(OC)cc4[C@@H]2C3=O)O1
[1]
  Potency: inactive
[2]
  Potency: inactive
[3]
  Potency: inactive
[4]
  Potency: 27.9 µM (active) and 24.5 µM (active)
[5]
  Potency: inactive
[7]
  Potency: 62.5 nM (active) and 12.3 nM (active) and 47.7 nM (active)
[8]
  Potency: 249 nM (active) and 219 nM (active) and 60.1 nM (active)
[10]
  Potency: inactive
[11]
  Potency: inactive
[12]
  Potency: 0.0486 µM (active)
[13]
  Potency: 78 nM (active) and 54.5 nM (active) and 106 nM (active)
[20]
  Potency: 31 nM (active) and 19.3 nM (active) and 47.3 nM (active)
[18]
  Potency: inactive
[14]
  outcome: inactive
[15]
  Potency: 24.7 µM (active) and inactive
[16]
  Potency: 22 µM (active) and 6.11 µM (active)
[17]
  Potency: inactive
